Reference: PubChem BioAssay (EPA / NIEHS)
Inconclusive results are not listed. Some compounds were tested as several samples or in several runs, with calls that do not always agree. Activity calls are given as the source filed them. Rule for the calls, unless noted: active = hit-call score of the fitted dose curve at least 0.9, where 1 is the maximum; inactive = score below 0.9.

System: not listed separately
Assay: IUF_NPC3_neuronal_differentiation_120hr: Leibniz Research Institute for Environmental Medicine (IUF) 120-hour Neuronal Differentiation Assay (NPC3) (AID 2284301)
Conditions: not given
How it was run: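 Primary human fetal neural progenitor spheres (GW 16-19, 0.3 mm) plated on poly-D-lysine/laminin in N2 medium, exposed from day 0 for 120 h with half-medium refresh at day 3. TUBB3+ cells as percent of Hoechst nuclei in migration area; DMSO baseline.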

Q: With `COCCOCCOCCO` as the compound, how does the outcome read?
A: inactive

Q: With `Oc1c(Cl)cc(Cl)c(Cl)c1Cc1c(O)c(Cl)cc(Cl)c1Cl` as the compound, how does the AC50 read?
A: 472 nM (active)

Q: With `COCCc1ccc(OCC(O)CNC(C)C)cc1` (configuration not stated) as the compound, how does the outcome read?
A: inactive

Q: Which outcome does the source give for `CN(C)CCOC(C)(c1ccccc1)c1ccccn1` (configuration not stated) here?
A: inactive

System: not listed separately
Assay: IUF_NPC4_neurite_length_120hr: Leibniz Research Institute for Environmental Medicine (IUF) 120-hour Neuronal Morphology Assay for Neurite Length (NPC4) (AID 2284302)
Conditions: not given
How it was run: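 Human fetal cortex (GW 16-19) neural progenitor spheres, 0.3 mm, were plated on poly-D-lysine/laminin in N2 differentiation medium and exposed from day 0 for 120 h, half-feeding at day 3. Mean TUBB3+ neurite length (µm) came from skeletonized images, relative to DMSO.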

Q: For `Oc1c(Cl)cc(Cl)c(Cl)c1Cc1c(O)c(Cl)cc(Cl)c1Cl`, which AC50 is on record?
A: 168 nM (active)

Q: Which outcome does the source give for `COCCc1ccc(OCC(O)CNC(C)C)cc1` (configuration not stated) here?
A: inactive

Q: For `CN(C)CCOC(C)(c1ccccc1)c1ccccn1` (configuration not stated), which outcome is on record?
A: inactive

Read-out: CD69, CD69 (gene 969)
Assay: BSK_LPS_CD69: BioMAP Diversity Plus: LPS Assay for CD69 Biomarker Activity (AID 2284303)
Conditions: primary human HUVEC with PBMC
How it was run: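 Human umbilical vein endothelial cells co-cultured with PBMC under LPS stimulation, chemical exposure 24 h; cell-surface CD69 measured by ELISA and fitted in the positive direction versus DMSO.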

Q: With `O=CN1CCOCC1` as the compound, how does the outcome read?
A: inactive

Q: With `CCCCCCC(CO)CCCC` (configuration not stated) as the compound, how does the outcome read?
A: inactive

Q: For `C=CC(C)(O)CCC=C(C)C` (configuration not stated), which outcome is on record?
A: inactive

Q: Which outcome does the source give for `O=C(Nc1ccc2c(O)c(N=Nc3ccc(N=Nc4ccc(S(=O)(=O)O)cc4)cc3)c(S(=O)(=O)O)cc2c1)c1ccccc1` here?
A: inactive

Q: With `CC(CN=Cc1ccccc1O)N=Cc1ccccc1O` (configuration not stated) as the compound, how does the outcome read?
A: inactive

Q: Which outcome does the source give for `CC1(C)CCC[C@]2(C)[C@H]3CCO[C@]3(C)CC[C@@H]12` here?
A: inactive

Q: With `CCOC(=O)C(C#N)=C(c1ccccc1)c1ccccc1` as the compound, how does the AC50 read?
A: 27900 nM (active)

Q: What about the outcome of the same compound?
A: inactive

System: not listed separately
Assay: IUF_NPC5_oligodendrocyte_differentiation_120hr: Leibniz Research Institute for Environmental Medicine (IUF) 120-hour Oligodendrocyte Differentiation Assay (NPC5) (AID 2284304; active = hit-call score of the fitted dose curve at least 0.9, where 1 is the maximum;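 note: share of O4-positive cells among Hoechst nuclei found by CNN image analysis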)
Conditions: not given
How it was run: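 Human fetal neural progenitor spheres (0.3 mm) plated on poly-D-lysine/laminin in N2 differentiation medium and exposed for 120 h at 7 concentrations, with half-medium renewal at day 3. O4-positive cells identified by CNN, expressed as percent of Hoechst nuclei.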

Q: Which outcome does the source give for `COCCOCCOCCO` here?
A: inactive

Q: With `Oc1c(Cl)cc(Cl)c(Cl)c1Cc1c(O)c(Cl)cc(Cl)c1Cl` as the compound, how does the AC50 read?
A: 75.1 nM (active)

Q: Which outcome does the source give for `COCCc1ccc(OCC(O)CNC(C)C)cc1` (configuration not stated) here?
A: inactive

System: not listed separately
Assay: IUF_NPC4_neurite_area_120hr: Leibniz Research Institute for Environmental Medicine (IUF) 120-hour Neuronal Morphology Assay for Neurite Area (NPC4) (AID 2284305; active = hit-call score of the fitted dose curve at least 0.9, where 1 is the maximum)
Conditions: not given
How it was run: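 Human fetal cortex-derived neural progenitor spheres (0.3 mm, GW 16-19) plated on poly-D-lysine/laminin in N2 differentiation medium and exposed from day 0 for 120 h across 7 concentrations plus solvent control. Neurite area is mean pixel area per TUBB3-positive neuron via skeletonization, analysed relative to DMSO.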

Q: For `COCCOCCOCCO`, which outcome is on record?
A: inactive

Q: With `Oc1c(Cl)cc(Cl)c(Cl)c1Cc1c(O)c(Cl)cc(Cl)c1Cl` as the compound, how does the AC50 read?
A: 264 nM (active)

Q: With `COCCc1ccc(OCC(O)CNC(C)C)cc1` (configuration not stated) as the compound, how does the outcome read?
A: inactive

System: not listed separately
Assay: IUF_NPC2-5_cytotoxicity_72hr: Cytotoxicity Assessment at 72 hours in the Leibniz Research Institute for Environmental Medicine (IUF) Neural Progenitor Cell Migration and Differentiation Assay for Cytotoxicity (NPC2-5) (AID 2284306; active = hit-call score of the fitted dose curve at least 0.9, where 1 is the maximum;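 note: LDH release into supernatant measured by resorufin fluorescence marking membrane damage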)
Conditions: not given
How it was run: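 Human fetal (GW 16-19) neural progenitor spheres, 0.3 mm, plated on poly-D-lysine/laminin in N2 differentiation medium and exposed from day 0 to 7 concentrations plus solvent control (DMSO ≤0.1%). LDH-dependent resazurin-to-resorufin fluorescence in supernatant at 72 h.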

Q: With `COCCOCCOCCO` as the compound, how does the outcome read?
A: inactive

Q: Which AC50 does the source give for `Oc1c(Cl)cc(Cl)c(Cl)c1Cc1c(O)c(Cl)cc(Cl)c1Cl` here?
A: 702 nM (active)

Q: With `COCCc1ccc(OCC(O)CNC(C)C)cc1` (configuration not stated) as the compound, how does the outcome read?
A: inactive

Q: Which outcome does the source give for `CN(C)CCOC(C)(c1ccccc1)c1ccccn1` (configuration not stated) here?
A: inactive

System: not listed separately
Assay: IUF_NPC2-5_cytotoxicity_120hr: Cytotoxicity Assessment at 120 hours in the Leibniz Research Institute for Environmental Medicine (IUF) Neural Progenitor Cell Migration and Differentiation Assay (NPC2-5) (AID 2284307; active = hit-call score of the fitted dose curve at least 0.9, where 1 is the maximum;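 for AC50: LDH released into supernatant as membrane damage marker via resorufin fluorescence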)
Conditions: not given
How it was run: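 Human fetal (GW 16-19) neural progenitor spheres (0.3 mm) plated on poly-D-lysine/laminin in N2 differentiation medium, exposed 120 h with half-medium renewal at day 3; 7 concentrations plus solvent control, DMSO ≤0.1%. LDH release in supernatant read by resorufin fluorescence.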

Q: For `COCCOCCOCCO`, which outcome is on record?
A: inactive

Q: With `Oc1c(Cl)cc(Cl)c(Cl)c1Cc1c(O)c(Cl)cc(Cl)c1Cl` as the compound, how does the AC50 read?
A: 295 nM (active)

Q: For `COCCc1ccc(OCC(O)CNC(C)C)cc1` (configuration not stated), which outcome is on record?
A: inactive

Q: With `CN(C)CCOC(C)(c1ccccc1)c1ccccn1` (configuration not stated) as the compound, how does the outcome read?
A: inactive

System: not listed separately
Assay: IUF_NPC2-5_cell_number_120hr: Cell Number Assessment at 120 hours in the Leibniz Research Institute for Environmental Medicine (IUF) Neural Progenitor Cell Migration and Differentiation Assay (NPC2-5) (AID 2284308);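 note: count of Hoechst-stained nuclei in migration zone around plated human neural progenitor spheres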
Conditions: not given
Description: IUF_NPC2-5 is a cell-based, multiplexed assay that uses hNPC, a human primary neural progenitor cells, with measurements taken at 72 or 120 hours after chemical dosing in a 96-well plate. Human neural progenitor cells (hNPC) are generated from human fetal brain cortex at gestational week (GW) 16-19. In the neural progenitor cell migration and differentiation assay (NPC2-5), hNPCs grown as spheres are plated on an extracellular matrix and migrate and differentiate out of the sphere core. The processes radial glia migration, neuronal and oligodendrocyte migration as well as neuronal differentiation, neuronal morphology and oligodendrocyte differentiation are studied using automated phase contrast imaging and automated fluorescence imaging in combination with high content image analysis. In parallel, the cell viability is assessed using an alamar blue viability assay and the cytotoxicity using a lactate dehydrogenase dependent membrane integrity assay.IUF_NPC2-5_cell number_120hr is one of 12 assay components measured from the IUF_NPC2-5 assay. The cell number at 120 hr is assessed as the number of all Hoechst-positive nuclei identified in the migration area (see IUF_NPC2a_ glia_migration_120hr).Data from the IUF_NPC2-5_cell_number_120hr component was analyzed at the endpoint IUF_NPC2-5_cell_number_120hr in the positive analysis fitting direction relative to DMSO as the negative control and baseline of activity. Using a type of viability reporter, gain or loss-of-signal activity can be used to understand viability effects.
Culture protocol: After the cell expansion period the cells are cultured for up to four weeks in which they are passaged every week as described in 3.6. Between one to three days after passaging spheres at a size of 0.3 mm are picked for the test method. For the assessment of neural progenitor cell migration and differentiation, the spheres are plated on poly-D-lysine/laminin coated 96-well flat bottom plates in differentiation medium (N2) to initiate migration and differentiation. Thereby one 0.3 mm big sphere is plated in the middle of a well. […] Therefore, half of the test condition solution (e.g. solvent control or compound dilution) is replaced by freshly prepared test condition solution.Test Method: Migration distance and cytotoxicity is determined after 72 hours based on brightfield images of each well. […] On the ICC images, migration after 120 hours, neuronal and oligodendrocyte number, neuronal morphology and neuron/oligodendrocyte specific migration is assessed. immunocytochemical staining (ICC) generates an image for each sphere. The plates are scanned using an automated high content imaging device and all nuclei and their positions are determined automatically based on their intensity and size. […]

Q: For `COCCOCCOCCO`, which outcome is on record?
A: inactive

Q: Which AC50 does the source give for `Oc1c(Cl)cc(Cl)c(Cl)c1Cc1c(O)c(Cl)cc(Cl)c1Cl` here?
A: 204 nM (active)

Q: With `COCCc1ccc(OCC(O)CNC(C)C)cc1` (configuration not stated) as the compound, how does the outcome read?
A: inactive

Q: Which outcome does the source give for `CN(C)CCOC(C)(c1ccccc1)c1ccccn1` (configuration not stated) here?
A: inactive

System: not listed separately
Assay: IUF_NPC2-5_viability_120hr: Viability Assessment at 120 hours in the Leibniz Research Institute for Environmental Medicine (IUF) Neural Progenitor Cell Migration and Differentiation Assay (NPC2-5) (AID 2284312)
Conditions: not given
How it was run: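 Human fetal (GW 16-19) neural progenitor spheres of 0.3 mm were plated on poly-D-lysine/laminin in N2 differentiation medium and exposed from day 0 for 120 h, with half-medium refresh at day 3. Viability was read as alamar blue resazurin-to-resorufin fluorescence against DMSO.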

Q: With `COCCOCCOCCO` as the compound, how does the outcome read?
A: inactive

Q: With `Oc1c(Cl)cc(Cl)c(Cl)c1Cc1c(O)c(Cl)cc(Cl)c1Cl` as the compound, how does the AC50 read?
A: 147 nM (active)

Q: For `COCCc1ccc(OCC(O)CNC(C)C)cc1` (configuration not stated), which outcome is on record?
A: inactive

Q: With `CN(C)CCOC(C)(c1ccccc1)c1ccccn1` (configuration not stated) as the compound, how does the outcome read?
A: inactive
